Values joined by “and” are separate entries in the source; they are usually repeats but may differ in a detail not shown here. Equal entries are not always repeated. Out of some 65,000 compounds screened, about 40 (0.06%) were called active. Calls come from the whole dose curve; as a rule, active = well fitted activation curve with a large enough effect; inconclusive = small, poorly fitted or top-dose-only effect; inactive = flat fitted curve, though single readings scatter. For the sample, actives were picked, then their nearest neighbours and some compounds at random.
Assay: qHTS Assay for Modulators of Hemoglobin Beta Chain Splicing; note: 0% is about no effect
Conditions: HBB splicing reporter cell assay, EGFP reporter with mutant IVS2-654 intron; Potency: activation; series mostly up to 46.1 µM; activation: at the top concentration
Text: NIH Chemical Genomics Center [NCGC]
NIH Molecular Libraries Screening Centers Network [MLSCN]
PI Name: Dr. Ryszard Kole
Modulation of Alternative Splicing as Therapy
Abnormal splicing is associated with a number of diseases, including cancer and genetic diseases such as cystic fibrosis, muscular dystrophy and beta-thalassemia. Alteration of disease associated splicing patterns provides a promising target for treatment. […] Mutations in the second intron of the beta-globin gene at positions are clinically relevant and cause mis-splicing which results in an out of frame gene product.
EGFP-654 and 705 HeLa Cells as screen system.
HeLa cell lines were stably transfected with a construct in which the EGFP (enhanced green fluorescent protein) cDNA was interrupted by the second intron of the beta-globin gene (IVS2-654). The ISV2 intron contains mutations which cause mis-splicing of EGFP and premature termination of EGFP which results in a nonfluorescent protein product. […] Expression of the transgene was driven by the CMV promoter. We concluded that a low molecular weight compound, which restored correct splicing of intron 2 would also generate functional EGFP protein, resulting in a fluorescent signal. Thus, the HeLa cells that express the EGFP-654 construct can be used for high throughput screening of a chemical library.
NCGC Assay Protocol Summary:
High Throughput Screening. Freshly thawed HeLa EGFP-654 cells were seeded in 5 ul of optimem media (Invitrogen) containing 2 % fetal calf serum (Hyclone) and 1x penicillin/streptomycin (Invitrogen) at a concentration of 500 cells per well in 1536-well plates. Cells were incubated overnight at 37C in 5% CO2. The next day, cells were treated with DMSO, 500 nM antisense ISV2 654 PNA control oligo, or library compound and allowed to grow at 37C in 5% CO2 for 2 days. The PNA oligo blocked the mutation site in the intron and allowed proper (wild type) splicing to occur, resulting in full length EGFP expression and also allowed for optimization of the assay parameters. Plates were read in the Acumen Explorer (TTP Labtech) using 488 nm laser excitation and 500-520 nm emission PMT filter in a 1 x […] capture mode. Fluorescnet Fluorescent objects ranging in size from […] were measured and the total peak GFP intensity for each well was used for data analysis.
Keywords: Thalassemia, beta-thalassemia, beta-globin, EGFP, ISV2 654, ISV2 705, SSO, PNA, antisense, splicing, MLSMR, MLSCN, NIH Roadmap, qHTS, NCGC

activation, inactive:
N#Cc1cccc(-c2nc3cnc(N4CCNCC4)nc3n(C3CC3)c2=O)c1 -0.0364%, O=c1cc(-c2ccccc2)[nH]c2nc(Cl)ccc12 2.33%, C[C@H](CCC(=O)O)[C@H]1CC[C@@H]2[C@H]3CC[C@H]4C[C@H](O)CC[C@@]4(C)[C@@H]3CC[C@@]21C 1.15% [at 9.22 µM, normalised to 500 nM splice-correcting PNA], CN(C)CCCn1c2ccccc2c2cnccc21 4.04% [at 9.22 µM, normalised to 500 nM splice-correcting PNA], OC(CCl)CCl -0.303%, CCOC(=O)[C@]1(C(/C=C/c2ccco2)NC(=O)OC)CCCC1=O (some centres not stated) 0.739% [at 9.22 µM, normalised to 500 nM splice-correcting PNA], O=C(c1ccco1)N1CCC2(CC1)CCN(c1ncccn1)CC2 6.14%, COC(=O)[C@H](C)[C@H]1C[C@]1(C)[C@H](NC(=O)OCc1ccccc1)c1ccccc1 0.936%, Cc1cc2nc3c(=O)[nH]c(=O)nc-3n(C[C@H](O)[C@H](O)[C@H](O)CO)c2cc1C -0.785%, O=S(=O)(c1ccccc1)N1CCC2(CC1)CN(Cc1nccs1)C2 1.28%, CCOc1ccc(N=NS(=O)(=O)O)cc1 3.52% [at 9.22 µM, normalised to 500 nM splice-correcting PNA], FC(F)(F)c1ccccc1-c1nc(-n2ccnc2)c2ccccc2n1 -0.152%, COCCn1c(=O)c(-c2cccs2)nc2cnc(N3CCN(C)CC3)nc21 0.122%, CN(C)C(=O)/N=N\C(=O)N(C)C 0.247%, NCC(=O)[C@@H](O)[C@H](O)[C@H](O)CO 0.718% [at 9.22 µM, normalised to 500 nM splice-correcting PNA], COc1ccc(COC(=O)N/N=C2/C[C@@H](O)[C@@H](O)[C@@H]3[C@@H]4C(=O)N([C@@H](C)c5ccccc5)C(=O)[C@H]4CC[C@@H]23)cc1 0.743% [at 9.22 µM, normalised to 500 nM splice-correcting PNA], CC(C)=CCC/C(C)=C/CO/N=C1/C[C@@H](O)[C@@H](O)[C@@H]2[C@@H]3C(=O)N(C(C)(C)C)C(=O)[C@H]3CC[C@H]12 -1.71% [at 9.22 µM, normalised to 500 nM splice-correcting PNA], O=Cc1c(Cl)cccc1Cl -1.03%, c1ccc(CNc2ncncc2-c2cccnc2)cc1 -0.097%, Cc1c(O)c(Br)c(C)c(O)c1Br (tested in a mixture with another compound) 3.36% [at 9.22 µM, normalised to 500 nM splice-correcting PNA], Oc1ccc(O)c2c(O)cccc12 -0.446%, COc1ccc(/C=C/NC(=O)Cc2ccc(OC)c(OC)c2)cc1 1.47% [at 9.22 µM, normalised to 500 nM splice-correcting PNA] and 0.37% [at 9.22 µM, normalised to 500 nM splice-correcting PNA], CCCn1c(-c2ccc(F)cc2)nc2c(NC3CCN(Cc4ccccc4)C3)nc(C)nc21 (configuration not stated) -0.408%, O=C(c1ccco1)N1CCC[C@@]2(CCN(c3ccccc3)C2)C1 -0.234%, CN1[C@H]2CC(OC(=O)[C@@H](CO)c3ccccc3)C[C@H]1[C@H]1O[C@H]12 (some centres not stated) 0.627% [at 20.6 µM, normalised to 500 nM splice-correcting PNA], CCNc1ncc2nc(CCc3ccccc3)c(=O)n(-c3ccc(OC)cc3)c2n1 9.49%, O=c1c(-c2cccs2)nc2cnc(Oc3ccccc3)nc2n1-c1ccccc1 7.2%, COc1ccccc1-c1nc(N2CCN(C)CC2)c2ccccc2n1 -1.17%, CS(=O)(=O)N1CCC[C@@]2(CCN(c3ccncc3)C2)C1 0.825%, CCCCCCN(C(=O)CCCCCN1C(=O)NC(c2ccc(C(F)(F)F)cc2)C(C(=O)OCc2ccccc2)=C1C)C(C(=O)NCCCC)c1ccc(OCC(=O)OC)c(C(=O)OC)c1 (configuration not stated) -0.619%, Cc1cc(Cl)ccc1OCC(=O)Oc1c(Cl)c(Cl)c(Cl)c(Cl)c1Cl 0.153% [at 9.22 µM, normalised to 500 nM splice-correcting PNA], CC(=O)Oc1ccccc1C(=O)Nc1ncc([N+](=O)[O-])s1 -1.69%, COc1cccc(-c2cc(NCCc3c[nH]c4ccc(OC)cc34)ncn2)c1 -0.561%, Nc1ccccc1N 1.59%, O=C(Nc1cccc(F)c1)N1CC2(CCN(C(=O)c3cnccn3)CC2)C1 -0.736%, COc1ccc(-n2c(=O)c(-c3cn(C)c4ccccc34)nc3cnc(OC)nc32)cc1 1.65%, O=C1C[C@@H](O)[C@@H](O)[C@H]2[C@@H]3C(=O)N(Cc4ccc5c(c4)OCO5)C(=O)[C@@H]3CC[C@H]12 3.01% [at 9.22 µM, normalised to 500 nM splice-correcting PNA] and 2.86% [at 9.22 µM, normalised to 500 nM splice-correcting PNA]

Source: PubChem BioAssay AID925 (National Center for Advancing Translational Sciences (NCATS), 2007)
